target: AgAbp1; assay: SPOT peptide array binding signal intensity (averaged, normalized) (arbitrary units (background-subtracted, floor 0; scale differs between SH3 domains)); higher = stronger binding of the SH3 domain to the peptide
Method in brief: (§1)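 GST-fused SH3 domains from four yeast species were expressed in E. coli BL21(DE3), purified on glutathione Sepharose and incubated at 10 μg/ml overnight at 4°C in TBS-based blocking buffer on cellulose membranes carrying synthetic 15-mer peptides, with cysteines replaced by serines. Bound protein was detected with anti-GST antibody, an HRP anti-mouse secondary and luminol, then imaged and quantified with Genespotter. Binding signal is the normalized, background-subtracted spot intensity averaged over replicates, in arbitrary units that differ between domains.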

Binder | SPOT peptide array binding signal intensity
AGKRRLPLVRFKASD | 162

target: AgBbc1; assay: as above
Method in brief: as §1

Binder | SPOT peptide array binding signal intensity
AGKRRLPLVRFKASD | 109

target: AgBem1-D1; assay: as above
Method in brief: as §1

Binder | SPOT peptide array binding signal intensity
AGKRRLPLVRFKASD | 301

target: AgBzz1-D1; assay: as above
Method in brief: as §1

Binder | SPOT peptide array binding signal intensity
AGKRRLPLVRFKASD | 44

target: AgBzz1-D2; assay: as above
Method in brief: as §1

Binder | SPOT peptide array binding signal intensity
AGKRRLPLVRFKASD | 40.5

target: AgCyk3; assay: as above
Method in brief: as §1

Binder | SPOT peptide array binding signal intensity
AGKRRLPLVRFKASD | 5

target: AgFus1; assay: as above
Method in brief: as §1

Binder | SPOT peptide array binding signal intensity
AGKRRLPLVRFKASD | 783

target: AgHof1; assay: as above
Method in brief: as §1

Binder | SPOT peptide array binding signal intensity
AGKRRLPLVRFKASD | 84

target: AgHse1; assay: as above
Method in brief: as §1

Binder | SPOT peptide array binding signal intensity
AGKRRLPLVRFKASD | 1070

target: AgLsb1; assay: as above
Method in brief: as §1

Binder | SPOT peptide array binding signal intensity
AGKRRLPLVRFKASD | 4

target: AgLsb4; assay: as above
Method in brief: as §1

Binder | SPOT peptide array binding signal intensity
AGKRRLPLVRFKASD | 214

target: AgMyo5; assay: as above
Method in brief: as §1

Binder | SPOT peptide array binding signal intensity
AGKRRLPLVRFKASD | 2

target: AgNbp2; assay: as above
Method in brief: as §1

Binder | SPOT peptide array binding signal intensity
AGKRRLPLVRFKASD | 232

target: AgRvs167; assay: as above
Method in brief: as §1

Binder | SPOT peptide array binding signal intensity
AGKRRLPLVRFKASD | 6

target: AgSho1; assay: as above
Method in brief: as §1

Binder | SPOT peptide array binding signal intensity
AGKRRLPLVRFKASD | 218

target: AgSla1-D1-D2; assay: as above
Method in brief: as §1

Binder | SPOT peptide array binding signal intensity
AGKRRLPLVRFKASD | 736

target: AgSla1-D3; assay: as above
Method in brief: as §1

Binder | SPOT peptide array binding signal intensity
AGKRRLPLVRFKASD | 11.8

target: CaAbp1-D1; assay: as above
Method in brief: as §1

Binder | SPOT peptide array binding signal intensity
AGKRRLPLVRFKASD | 1220

target: CaAbp1-D2; assay: as above
Method in brief: as §1

Binder | SPOT peptide array binding signal intensity
AGKRRLPLVRFKASD | 806

target: CaBbc1; assay: as above
Method in brief: as §1

Binder | SPOT peptide array binding signal intensity
AGKRRLPLVRFKASD | 259

target: CaBem1-D1; assay: as above
Method in brief: as §1

Binder | SPOT peptide array binding signal intensity
AGKRRLPLVRFKASD | 80.5

target: CaBzz1-D1; assay: as above
Method in brief: as §1

Binder | SPOT peptide array binding signal intensity
AGKRRLPLVRFKASD | 125

target: CaBzz1-D2; assay: as above
Method in brief: as §1

Binder | SPOT peptide array binding signal intensity
AGKRRLPLVRFKASD | 147

target: CaCyk3; assay: as above
Method in brief: as §1

Binder | SPOT peptide array binding signal intensity
AGKRRLPLVRFKASD | 69

target: CaFus1; assay: as above
Method in brief: as §1

Binder | SPOT peptide array binding signal intensity
AGKRRLPLVRFKASD | 2040

target: CaHof1; assay: as above
Method in brief: as §1

Binder | SPOT peptide array binding signal intensity
AGKRRLPLVRFKASD | 0.75

target: CaHse1; assay: as above
Method in brief: as §1

Binder | SPOT peptide array binding signal intensity
AGKRRLPLVRFKASD | 71.5

target: CaLsb1; assay: as above
Method in brief: as §1

Binder | SPOT peptide array binding signal intensity
AGKRRLPLVRFKASD | 2

target: CaLsb4; assay: as above
Method in brief: as §1

Binder | SPOT peptide array binding signal intensity
AGKRRLPLVRFKASD | 173

target: CaMyo5; assay: as above
Method in brief: as §1

Binder | SPOT peptide array binding signal intensity
AGKRRLPLVRFKASD | 3

Source: the supplement of paper PMC4466140
